According to PubChem BioAssay (Tox21):
Results filed as inconclusive are left out. Calls of active or inactive are those of the source. Unless noted, calls come from the whole dose curve.

Tests used:
[1] = target: Thyrotropin receptor (Homo sapiens) (UniProt P16473); experiment: qHTS assay to identify small molecule agonists of the thyroid stimulating hormone receptor (TSHR) signaling pathway (AID 1224843); note: nearly all actives have a fitted effect of over 45% in size
Outline: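 Agonist activity read as cAMP rise via d2/cryptate HTRF competition, 1 h room-temperature detection, in HEK293 cells expressing TSHR. Fifteen-point titrations, each run in triplicate, with a 30 min room-temperature incubation beforehand.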

[2] = qHTS assay to identify small molecule agonists of the hypoxia (HIF-1) signaling pathway - cell viability counter screen (AID 1224844); note: nearly all actives have a fitted effect of over 50% in size; note: potency is the fitted concentration of half-maximal effect
Outline: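 CellTiter-Glo luminescence read-out, 30 min RT, taken in the same wells as the beta-lactamase HRE reporter assay; HRE-bla ME-180 cells, 0.5% dialyzed FBS, 17 hr compound treatment at 37C, 5% CO2.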

[3] = qHTS assay to identify small molecule agonists of H2AX (AID 1224845; active = well fitted activation curve with a large enough effect in the signal ratio in the repeat runs, not every such curve was filed as active; the % refers to the signal ratio)
Outline: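 Phospho-H2AX Ser139 measured by HTRF (ex 320 nm; em 665 and 620 nm) after 24 hr antibody incubation. Compounds, 15 concentrations, 0.76% DMSO, were applied to CHO-K1 cells for 3hr at 37C before lysis.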

[4] = qHTS assay to identify small molecule agonists of the hypoxia (HIF-1) signaling pathway (AID 1224846; active = well fitted activation curve with a large enough effect in the signal ratio in the repeat runs, not every such curve was filed as active; the % refers to the signal ratio)
Outline: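 Beta-lactamase FRET read-out (CCF4-AM substrate) from ME-180 cells carrying an HRE-driven bla reporter, after 17 hrs compound exposure at 37C/5% CO2. Cells were seeded at 2,000 per well in 0.5% dialyzed FBS medium and preincubated 5 hrs.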

[5] = qHTS assay to identify small molecule agonists of H2AX - cell viability counter screen (AID 1224847); note: top concentration of the series differs between compounds; nearly all actives have a fitted effect of over 30% in size
Outline: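 Compounds tested at 15 concentrations were incubated 3 hr at 37C with wild-type CHO-K1 cells; cellular ATP-based luminescence (CellTiter-Glo) indicated viability.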

[6] = qHTS RealTime-Glo MT Cell Viability Assay in HepG2 cells - 24 hour (AID 1224867; active = well fitted curve in the direction sought with a large enough effect in the repeat runs; an effect the other way counts as inactive or inconclusive; note: nearly all actives have a fitted effect of over 50% in size)
Outline: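 HepG2 suspension premixed with RealTime-Glo reagents is plated at 600 cells per well and left 5 h at 37 C/5% CO2. Compounds in DMSO then go in, and bioluminescence reflecting viable cell number is recorded over 40 h.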

[7] = qHTS RealTime-Glo MT Cell Viability Assay in HEK293 cells - 32 hour (AID 1224868; active = well fitted curve in the direction sought with a large enough effect in the repeat runs; an effect the other way counts as inactive or inconclusive; note: top concentration of the series differs between compounds; nearly all actives have a fitted effect of over 50% in size)
Outline: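 Reads taken at 0, 8, 16, 24, 32 and 40 h from the same wells. HEK293 cells (600/well) carried RealTime-Glo reagents from seeding, with compound added after a 5 h settle at 37 C.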

[8] = A CellTox Green Cytotoxicity Assay to monitor cytotoxicity in HEK293 cells - 0 hour (AID 1224869; active = well fitted curve in the direction sought with a large enough effect in the repeat runs; an effect the other way counts as inactive or inconclusive; note: nearly all actives have a fitted effect of over 50% in size)
Outline: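 Read-out: fluorescence of a cell-impermeant cyanine dye staining DNA of dead cells, proportional to cytotoxicity. HEK293, 600 cells/well with reagent, compound (23 nL DMSO) added after 5 h; reads at 0, 8, 16, 24, 32, 40 h.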

[9] = qHTS assay to identify small molecule agonists of the estrogen related receptor (ERR) signaling pathway from Tox21 library (AID 1224849); settings: ERR reporter cell line, ONE-Glo luciferase, 18 h; at 92.4 µM (top of the series) unless noted; note: nearly all actives have a fitted effect of over 15% in size
Outline: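 Luminescence readout (ONE-Glo, 30 min RT) after 18 h compound exposure at 37 C of NTP-supplied ERR reporter cells; cells were plated 6 h before compound addition by pin tool.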

[10] = qHTS assay to identify small molecule antagonists of the estrogen related receptor (ERR) signaling pathway from Tox21 library (AID 1224848; active = well fitted curve in the direction sought with a large enough effect in the repeat runs; an effect the other way counts as inactive or inconclusive; note: nearly all actives have a fitted effect of over 50% in size)
Outline: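 Luciferase luminescence (ONE-Glo, 30 min room temperature) was the read-out. Cells of the NTP-supplied ERR line, 2,000 per well, were given 6 h at 37 C before compound addition in DMSO and 18 h exposure at 37 C.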
% is set by controls: 0 for no effect and ±100 for the full control effect.

Thyrotropin receptor (Homo sapiens), sequence (P16473 whole entry, looked up): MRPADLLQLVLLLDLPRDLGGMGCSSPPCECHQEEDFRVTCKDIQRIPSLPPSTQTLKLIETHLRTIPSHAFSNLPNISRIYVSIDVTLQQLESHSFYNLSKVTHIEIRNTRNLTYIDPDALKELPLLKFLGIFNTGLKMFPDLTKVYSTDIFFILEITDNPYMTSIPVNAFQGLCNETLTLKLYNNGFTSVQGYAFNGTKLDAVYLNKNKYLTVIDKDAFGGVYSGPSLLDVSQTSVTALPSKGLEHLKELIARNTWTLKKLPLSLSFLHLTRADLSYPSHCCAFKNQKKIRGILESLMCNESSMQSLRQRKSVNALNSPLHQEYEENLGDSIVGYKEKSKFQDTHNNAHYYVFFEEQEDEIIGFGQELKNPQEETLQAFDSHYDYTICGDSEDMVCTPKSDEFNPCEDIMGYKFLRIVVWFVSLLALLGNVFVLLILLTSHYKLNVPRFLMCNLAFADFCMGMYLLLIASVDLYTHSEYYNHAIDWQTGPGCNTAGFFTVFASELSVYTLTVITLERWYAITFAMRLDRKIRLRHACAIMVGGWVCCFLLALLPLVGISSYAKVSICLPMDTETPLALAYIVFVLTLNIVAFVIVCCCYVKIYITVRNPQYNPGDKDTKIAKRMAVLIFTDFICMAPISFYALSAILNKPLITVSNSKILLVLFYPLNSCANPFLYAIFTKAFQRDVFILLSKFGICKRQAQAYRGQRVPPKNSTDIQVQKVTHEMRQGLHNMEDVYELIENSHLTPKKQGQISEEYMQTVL

CCOC(=O)[C@H](CCc1ccccc1)N[C@@H](C)C(=O)N1Cc2cc(OC)c(OC)cc2C[C@H]1C(=O)O
inactive: Potency [1] | Potency [2] | Potency [3] | outcome [4] | Potency [5] | Potency [6] | Potency [7] | Potency [8]

CC(=O)Nc1ccc(C)c(Cl)c1
inactive: Potency [1] | Potency [2] | Potency [3] | outcome [4] | Potency [5] | Potency [6] | Potency [7] | Potency [8]

CCCCCCC
inactive: Potency [1] | Potency [2] | Potency [3] | outcome [4] | Potency [5] | Potency [6] | Potency [7]

CC(C)c1ccccc1
inactive: Potency [1] | Potency [2] | Potency [3] | outcome [4] | Potency [5] | Potency [6] | Potency [7] | Potency [8]

CC(C)Nc1nc(N)nc(Cl)n1
inactive: Potency [1] | Potency [2] | Potency [3] | outcome [4] | Potency [5] | Potency [6] | Potency [7] | Potency [8]

C=CC1CO1 (stereo not drawn)
inactive: Potency [1] | Potency [2] | Potency [3] | outcome [4] | Potency [5] | Potency [6] | Potency [7] | Potency [8]

C=CCc1cc(OC)c(O)c(C(=O)NCCO)c1
inactive: Potency [1] | Potency [2] | Potency [3] | outcome [4] | Potency [5] | Potency [6] | Potency [7] | Potency [8]

CN(CC1(C)CCCO1)S(=O)(=O)c1ccc(Cl)c(S(N)(=O)=O)c1 (stereo not drawn)
inactive: Potency [1] | Potency [2] | Potency [3] | outcome [4] | Potency [5] | Potency [6] | Potency [7] | Potency [8]

Cc1cc(NS(=O)(=O)c2ccc(N)cc2)nc(C)n1
inactive: Potency [1] | Potency [2] | Potency [3] | outcome [4] | Potency [5] | Potency [6] | Potency [7] | Potency [8]

CCC(=O)Nc1ccc(O)cc1
inactive: Potency [1] | Potency [2] | Potency [3] | outcome [4] | Potency [5] | Potency [6] | Potency [7]

CN(C)Cc1ccccc1
inactive: Potency [1] | Potency [2] | Potency [3] | outcome [4] | Potency [5] | Potency [6] | Potency [7] | Potency [8]

C=C(C)C(=O)OCCOP(=O)(O)O
inactive: Potency [1] | Potency [2] | Potency [3] | outcome [4] | Potency [5] | Potency [6] | Potency [7] | Potency [8]

CS(=O)(=O)c1ccc([C@@H](O)[C@@H](CF)NC(=O)C(Cl)Cl)cc1
inactive: Potency [1] | Potency [2] | Potency [3] | outcome [4] | Potency [5] | Potency [6] | Potency [7] | Potency [8]

COc1cc(Cl)ccc1Cl
inactive: Potency [1] | Potency [2] | Potency [3] | outcome [4] | Potency [5] | Potency [6] | Potency [7] | Potency [8]

CC(C)=CCCC(C)CCOC=O (stereo not drawn)
inactive: Potency [1] | Potency [2] | Potency [3] | outcome [4] | Potency [5] | Potency [6] | Potency [7] | Potency [8]

O=C1Nc2ccc([N+](=O)[O-])cc2C1=O
inactive: Potency [1] | Potency [2] | Potency [3] | outcome [4] | Potency [5] | Potency [6]

CCCC1CCC(=O)O1 (stereo not drawn)
inactive: Potency [1] | Potency [2] | Potency [3] | outcome [4] | Potency [5] | Potency [6] | Potency [7] | Potency [8]

C[C@@H](N)C(=O)O
inactive: Potency [1] | Potency [2] | Potency [3] | outcome [4] | Potency [5] | Potency [6] | Potency [7] | Potency [8]

O=C(O)C(=O)Cc1c[nH]c2ccccc12
inactive: Potency [1] | Potency [2] | Potency [3] | Potency [5] | Potency [6] | Potency [7] | Potency [8]

CCCCCCCCCCCCOCCOS(=O)(=O)O
active: Potency [2] 43.6 µM
inactive: Potency [1] | Potency [3] | Potency [5] | activity change, positive = activation [9] -29.3% | Potency [6] | Potency [8]

CC(C)C(=O)OC/C=C/c1ccccc1
inactive: Potency [1] | Potency [2] | Potency [3] | Potency [5] | Potency [10] | activity change, positive = activation [9] 4.91% | Potency [6] | Potency [7] | Potency [8]
